Among all 220,000 compounds or so, about 920 (0.42%) were called active. This excerpt belongs to a sample that is enriched for actives. A number with no mark means an inactive call. No stated cut-off is given here; in the data, active means inhibition above about 15%; inactive means the rest.
target: Transitional endoplasmic reticulum ATPase (Homo sapiens) (UniProt P55072); test: p97 ATP hydrolysis blockers – biochemical, primary screen (AID 1481); conditions: recombinant p97 ATPase, Kinase-Glo ATP luminescence, 3 h; at 8 µM; active compounds read high;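 further: 0% = DMSO vehicle and 100% = wells lacking enzyme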
Sequence (P55072 whole entry, looked up): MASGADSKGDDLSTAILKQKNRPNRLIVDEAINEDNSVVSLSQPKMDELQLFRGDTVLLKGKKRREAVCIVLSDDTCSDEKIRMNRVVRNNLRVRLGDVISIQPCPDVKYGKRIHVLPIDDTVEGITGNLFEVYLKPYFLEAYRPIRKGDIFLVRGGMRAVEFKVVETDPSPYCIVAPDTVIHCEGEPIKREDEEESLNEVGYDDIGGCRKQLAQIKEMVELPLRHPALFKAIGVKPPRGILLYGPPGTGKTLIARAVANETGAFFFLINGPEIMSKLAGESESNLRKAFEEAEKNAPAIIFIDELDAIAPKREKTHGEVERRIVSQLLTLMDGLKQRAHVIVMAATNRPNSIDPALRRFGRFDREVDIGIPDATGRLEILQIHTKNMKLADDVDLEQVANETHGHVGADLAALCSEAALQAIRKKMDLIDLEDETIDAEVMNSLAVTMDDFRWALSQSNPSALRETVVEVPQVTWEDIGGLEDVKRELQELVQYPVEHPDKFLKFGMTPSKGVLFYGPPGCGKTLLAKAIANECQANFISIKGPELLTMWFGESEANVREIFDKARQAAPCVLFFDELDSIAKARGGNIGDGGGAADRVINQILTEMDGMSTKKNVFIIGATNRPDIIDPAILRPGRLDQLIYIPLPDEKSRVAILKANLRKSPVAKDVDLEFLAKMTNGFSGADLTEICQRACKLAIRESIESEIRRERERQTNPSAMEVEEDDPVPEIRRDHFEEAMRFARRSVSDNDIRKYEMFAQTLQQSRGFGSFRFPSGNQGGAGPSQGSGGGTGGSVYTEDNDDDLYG

| Structure (SMILES) | inhibition |
| --- | --- |
| CNC(=O)Nc1ccc(C(O)(C(=O)OC)C(F)(F)F)cc1 (stereo not given) | -1.08% |
| CC(=O)Nc1ccccc1C(=O)OCC(=O)c1cccc2ccccc12 | -0.08% |
| N=c1ccccn1Cc1ccccc1 | 10.5% |
| O=c1[nH]c(CN2CC=C(c3ccccc3)CC2)nc2scc(-c3cccs3)c12 | 15.1% (active) |
| O=c1c2ccccc2nc(-c2ccccc2)n1-c1ccccn1 | 3.57% |

— PubChem BioAssay AID1481 (The Scripps Research Institute Molecular Screening Center, 2009)
